Measured values reported in publication PMC7819943, “Rice protein-binding microarrays: a tool to detect cis-acting elements near promoter regions in rice”.
The full ranking holds about 35,000 sequences; the median of “fluorescence intensity (a.u.)” is about 10,000, and the highest 2% start at about 52,000. The sample as a whole holds a higher share of the highest values than the screen did.

biological target: T1, OsWOX13 (Oryza sativa, UniProt Q5QMM3 1-267); assay: protein-binding microarray (RPBM); PBS, 2% BSA, 51.3 ng/ul salmon testes DNA, 50 uM zinc acetate, 200 nM TF, 25 C, 1 h; high values mean tight binding; conditions: protein: recombinant; tags: N-terminal polyhistidine and DsRed monomer fusion (pET32a); label: CyDye5-dUTP incorporated in the synthesized complementary strand; 3' TTTTT single-stranded linker to array surface; dsDNA, one strand shown
T1 sequence: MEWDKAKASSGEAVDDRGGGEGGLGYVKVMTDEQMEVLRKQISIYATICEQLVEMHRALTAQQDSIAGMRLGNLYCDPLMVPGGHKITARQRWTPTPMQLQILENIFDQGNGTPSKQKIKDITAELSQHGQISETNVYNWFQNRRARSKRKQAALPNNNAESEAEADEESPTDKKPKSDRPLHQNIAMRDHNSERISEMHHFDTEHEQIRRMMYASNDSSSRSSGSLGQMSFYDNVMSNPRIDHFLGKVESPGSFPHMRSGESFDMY
How it was run: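 Binding signal is defined as the fluorescence intensity of each feature in arbitrary units, read on an Axon 4000B scanner. Transcription factors with N-terminal polyhistidine and DsRed fusions came from E. coli BL21-CodonPlus and were purified on Ni–NTA. They were incubated at 200 nM for 1 h at 25 °C on a custom Agilent array that had been made double-stranded with Cy5-dUTP, with 50 µM zinc acetate present, and the array was washed.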

Question: Which binding signal does the source give for “ATCTCAATCAGCAACACAAATGACCCTGACCCACGATCCACGGAGTCACCTAGTGCAG” here?
Answer: The binding signal was 20900 fluorescence intensity (a.u.).

Question: Which binding signal does the source give for “GCCGTTAGTTAATTATTATCCGGTAAAGAAGATTAGTAGTCGGAGTCACCTAGTGCAG” here?
Answer: The binding signal was 12200 fluorescence intensity (a.u.).

Question: “CGTTTCTTGATTCGATGGTTGATGGATTTTGGTTTGTGGACGGAGTCACCTAGTGCAG” was tested. Which binding signal did it give?
Answer: Its binding signal is 4980 fluorescence intensity (a.u.).

Question: “GCACACATGATCAATCAATTAATAGATTAGGTAGGTACGGCGGAGTCACCTAGTGCAG” was tested. Which binding signal did it give?
Answer: The binding signal was 51100 fluorescence intensity (a.u.).

Question: For “GGCAATCAATTATTAATTGATTAATTCCATGAATAGCACACGGAGTCACCTAGTGCAG”, which binding signal is on record?
Answer: The binding signal was 64900 fluorescence intensity (a.u.).

Question: For “AAATATATTCAATTATTGATTTGATGAAACTAATTTCGTACGGAGTCACCTAGTGCAG”, which binding signal is on record?
Answer: The binding signal was 23500 fluorescence intensity (a.u.).

Question: For “ATCACCTAATCAATTGAATCCATCAATTCAAGTAGATTCACGGAGTCACCTAGTGCAG”, which binding signal is on record?
Answer: The binding signal was 9390 fluorescence intensity (a.u.).

Question: For “ATTGATTTGATGAAACTAATTTACGGCACAATAGCAAATCCGGAGTCACCTAGTGCAG”, which binding signal is on record?
Answer: Its binding signal is 57600 fluorescence intensity (a.u.).

Question: Which binding signal does the source give for “TTATGAAAATATATTTAATTATTGATTTGATGAAACTAATCGGAGTCACCTAGTGCAG” here?
Answer: Its binding signal is 5790 fluorescence intensity (a.u.).

Question: “TATATATATATATATATATAGACACACACATCAACAACAACGGAGTCACCTAGTGCAG” was tested. Which binding signal did it give?
Answer: The binding signal was 16000 fluorescence intensity (a.u.).

Question: For “TTAATTGCTATGTTTTGACCAGTCAACGCATAGGTCGTTTCGGAGTCACCTAGTGCAG”, which binding signal is on record?
Answer: Its binding signal is 15500 fluorescence intensity (a.u.).

Question: For “ATTGCACAGATTGTGACTAATTTGCGAGACGAATCTTTTACGGAGTCACCTAGTGCAG”, which binding signal is on record?
Answer: Its binding signal is 7340 fluorescence intensity (a.u.).

Question: For “TTGGAATTTGGGGATTGGGAAGAGAGAAATCAGATTGGAACGGAGTCACCTAGTGCAG”, which binding signal is on record?
Answer: The binding signal was 4300 fluorescence intensity (a.u.).

Question: Which binding signal does the source give for “CGGAAGATTGGAATGGAAATCGGAGAGAGCAGGGGCGGTGCGGAGTCACCTAGTGCAG” here?
Answer: Its binding signal is 12800 fluorescence intensity (a.u.).

Question: For “ATTAATTAGCTGCCCGCAGACAAGACCCGTGACTTTGGCCCGGAGTCACCTAGTGCAG”, which binding signal is on record?
Answer: Its binding signal is 23800 fluorescence intensity (a.u.).

Question: With “ATAATTAAAACTCAATTAATCACACGTTATTATCACATCGCGGAGTCACCTAGTGCAG” as the sequence, how does the binding signal read?
Answer: The binding signal was 14200 fluorescence intensity (a.u.).

Question: Which binding signal does the source give for “AATTAACATCAATAACAAAGTGTTGTACTGTAATCATCTTCGGAGTCACCTAGTGCAG” here?
Answer: Its binding signal is 4050 fluorescence intensity (a.u.).

Question: For “TAGTACTCTCAATTAATTACAAACCACACCATCAAATTCTCGGAGTCACCTAGTGCAG”, which binding signal is on record?
Answer: Its binding signal is 7020 fluorescence intensity (a.u.).

Question: With “AAAGATTGCCGAGTTTAATTGCAATCAATTACGGGAAGATCGGAGTCACCTAGTGCAG” as the sequence, how does the binding signal read?
Answer: Its binding signal is 52900 fluorescence intensity (a.u.).

Question: With “TACTATTAATCAATCACATATAATTAACAATTAGTGTGATCGGAGTCACCTAGTGCAG” as the sequence, how does the binding signal read?
Answer: Its binding signal is 41200 fluorescence intensity (a.u.).

Question: For “TACAATTATGATTTGCCTTCAAATTTGCATTTTCATATTTCGGAGTCACCTAGTGCAG”, which binding signal is on record?
Answer: Its binding signal is 13500 fluorescence intensity (a.u.).

Question: With “ATAATAATTAATATTTCATTAATTATATGCTAACGAGTTTCGGAGTCACCTAGTGCAG” as the sequence, how does the binding signal read?
Answer: The binding signal was 43400 fluorescence intensity (a.u.).

Question: For “GCTTAATTAACAATCAACATAACTACTAACTAGTGTTGTTCGGAGTCACCTAGTGCAG”, which binding signal is on record?
Answer: The binding signal was 57300 fluorescence intensity (a.u.).

Question: Which binding signal does the source give for “TATAATTAATTATTTGCTAGATTTCATTCATATGACAATTCGGAGTCACCTAGTGCAG” here?
Answer: Its binding signal is 54600 fluorescence intensity (a.u.).

Question: Which binding signal does the source give for “TATTTAATTGCAACGAATACAATAGTTTAATCGGATTATACGGAGTCACCTAGTGCAG” here?
Answer: The binding signal was 9360 fluorescence intensity (a.u.).

Question: Which binding signal does the source give for “GGTTAATCAATCAATCAGTTAATTACACAATTACTCACATCGGAGTCACCTAGTGCAG” here?
Answer: The binding signal was 57300 fluorescence intensity (a.u.).

Question: Which binding signal does the source give for “GAAGATTTAATTGCAACAAATTTAATAGTGCAATCGGATCCGGAGTCACCTAGTGCAG” here?
Answer: The binding signal was 40800 fluorescence intensity (a.u.).

Question: Which binding signal does the source give for “CCAAGATGAATTGGAACTTTGCACACCAACCAAATAGGGGCGGAGTCACCTAGTGCAG” here?
Answer: Its binding signal is 3580 fluorescence intensity (a.u.).

Question: With “GTTTTATTCTGATTAAATTAAATGCCACAGGGACATTGTCCGGAGTCACCTAGTGCAG” as the sequence, how does the binding signal read?
Answer: Its binding signal is 9600 fluorescence intensity (a.u.).

Question: How did the binding signal turn out when “AGATAATTTGTGATTGATGTCATAGTAGTAGAGAAAACCACGGAGTCACCTAGTGCAG” was run?
Answer: The binding signal was 46800 fluorescence intensity (a.u.).

Question: “TGTTATAATAGTGTAGATTGATCGATATAATTGTATATGACGGAGTCACCTAGTGCAG” was tested. Which binding signal did it give?
Answer: The binding signal was 3170 fluorescence intensity (a.u.).

Question: Which binding signal does the source give for “AGGAATATATATAATTTACAAATAACTAAAATTTGATATTCGGAGTCACCTAGTGCAG” here?
Answer: Its binding signal is 4110 fluorescence intensity (a.u.).

Question: “AACAGTTCTGCTGAACCTCTTTTGCCTGCCCAAATCAAAACGGAGTCACCTAGTGCAG” was tested. Which binding signal did it give?
Answer: The binding signal was 7650 fluorescence intensity (a.u.).

Question: Which binding signal does the source give for “TTGATTAATTTATTTATAGTTTTGTGAAAGTTTGCGCCGTCGGAGTCACCTAGTGCAG” here?
Answer: The binding signal was 57900 fluorescence intensity (a.u.).

Question: For “ACATTGACACCAATCTTGAACATAATAGCGCATTACAGTACGGAGTCACCTAGTGCAG”, which binding signal is on record?
Answer: Its binding signal is 7300 fluorescence intensity (a.u.).

Question: With “CTTCTGATAACAACTGATTAGAAACTATGTTAATTTGATGCGGAGTCACCTAGTGCAG” as the sequence, how does the binding signal read?
Answer: Its binding signal is 31100 fluorescence intensity (a.u.).

Question: With “CACAATTCCTTCTAATTATTTGATAATCAAGTTTCTCCTTCGGAGTCACCTAGTGCAG” as the sequence, how does the binding signal read?
Answer: Its binding signal is 9620 fluorescence intensity (a.u.).

Question: With “TATTAATTTAATAAAATTAATTTGGTAATGTAAATATTATCGGAGTCACCTAGTGCAG” as the sequence, how does the binding signal read?
Answer: The binding signal was 15600 fluorescence intensity (a.u.).

Question: With “TCTGATAGCTTGTGAGGGTTTCATTCATCCTCTGCTAGTGCGGAGTCACCTAGTGCAG” as the sequence, how does the binding signal read?
Answer: Its binding signal is 6630 fluorescence intensity (a.u.).

Question: With “CATCAATTAATTGACATGATACTATCTACCTTGCGTGTCGCGGAGTCACCTAGTGCAG” as the sequence, how does the binding signal read?
Answer: Its binding signal is 65000 fluorescence intensity (a.u.).

Question: For “ATAACGAACGGATGAGATTGATCGCTACAATACTCTAGAGCGGAGTCACCTAGTGCAG”, which binding signal is on record?
Answer: The binding signal was 4050 fluorescence intensity (a.u.).

Question: With “AGGCACGGATTGATGCATTAATTTGGTTGCAATGTAGATGCGGAGTCACCTAGTGCAG” as the sequence, how does the binding signal read?
Answer: Its binding signal is 37500 fluorescence intensity (a.u.).

Question: For “CTTTATTGATTGAGAGGAACTATCTACCTCTGTAATGACACGGAGTCACCTAGTGCAG”, which binding signal is on record?
Answer: Its binding signal is 39200 fluorescence intensity (a.u.).

Question: How did the binding signal turn out when “ATCCAATCATACTCCAAGATCTGAAGAGAAGGAGGGATTGCGGAGTCACCTAGTGCAG” was run?
Answer: Its binding signal is 11900 fluorescence intensity (a.u.).
